From PubChem BioAssay (Tox21)
Where “and” joins values, the source holds several entries; their conditions need not be identical. Equal values may be shown once. Unmarked numbers belong to inactive results. Records with an inconclusive call do not appear. Where a call stands in place of a potency, no number is given. Calls of active or inactive are those of the source. Unless noted, calls follow the shape of the dose curve; as a rule, active = well fitted curve in the direction sought with a large enough effect in the repeat runs; inconclusive = weak or mixed curves; inactive = no such curve, though single readings can be large; an effect the other way counts as inactive or inconclusive.

Key:
[1] = molecular target: Thyrotropin receptor (Homo sapiens) (UniProt P16473); assay: qHTS assay to identify small molecule antagonists of the thyroid stimulating hormone receptor (TSHR) signaling pathway (AID 1259385; calls by dose curve; also: nearly all actives have a fitted effect of over 20% in size)
Thyrotropin receptor (Homo sapiens), sequence (P16473 whole entry, looked up): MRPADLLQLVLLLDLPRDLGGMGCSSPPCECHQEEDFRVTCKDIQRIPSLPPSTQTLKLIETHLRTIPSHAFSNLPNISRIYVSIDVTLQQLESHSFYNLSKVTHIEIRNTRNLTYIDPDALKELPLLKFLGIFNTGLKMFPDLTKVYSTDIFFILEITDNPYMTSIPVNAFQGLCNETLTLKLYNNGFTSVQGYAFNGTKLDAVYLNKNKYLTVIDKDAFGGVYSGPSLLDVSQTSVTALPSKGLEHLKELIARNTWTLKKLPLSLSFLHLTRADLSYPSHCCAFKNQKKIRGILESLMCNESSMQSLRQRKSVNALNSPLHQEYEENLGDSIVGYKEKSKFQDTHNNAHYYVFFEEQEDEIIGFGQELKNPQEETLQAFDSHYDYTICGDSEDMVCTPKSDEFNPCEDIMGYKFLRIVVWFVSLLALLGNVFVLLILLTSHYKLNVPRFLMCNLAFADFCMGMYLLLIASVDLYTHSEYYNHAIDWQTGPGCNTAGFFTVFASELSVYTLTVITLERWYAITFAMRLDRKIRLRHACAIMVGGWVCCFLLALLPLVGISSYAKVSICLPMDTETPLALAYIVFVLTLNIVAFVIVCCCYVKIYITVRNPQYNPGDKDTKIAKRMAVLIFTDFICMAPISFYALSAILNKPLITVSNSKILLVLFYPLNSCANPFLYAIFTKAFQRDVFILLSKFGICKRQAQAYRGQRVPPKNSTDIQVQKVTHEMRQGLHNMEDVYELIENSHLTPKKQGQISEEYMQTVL
How it was run: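 Antagonist mode: compound-treated TSHR-expressing HEK293 cells were stimulated with 1.5 ng/mL TSH (final) in presence of Ro20-1724 for 30 min at RT. HTRF cAMP detection after 1 h; each compound tested at 15 concentrations, triplicate.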

[2] = qHTS assay to identify small molecule agonists of the estrogen receptor alpha (ER-alpha) signaling pathway in the presence of an antagonist - cell viability counter screen (AID 1259386);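 also: series mostly up to about 92 µM; cells exposed to compounds for 22 h at 37 °C before the viability read; nearly all actives have a fitted effect of over 30% in size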
How it was run: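 ICI-182,780 at 10.0nM final accompanies the compound titration (15 concentrations, 22hr, 37C) on VM7Luc4E2 cells. The CellTiter-Fluor fluorescence readout runs in the same wells as the luciferase assay.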

[3] = molecular target: Progesterone receptor (Homo sapiens) (UniProt P06401); assay: qHTS assay to identify small molecule agonists of the progesterone receptor (PR) signaling pathway (AID 1346784; calls by dose curve; also: nearly all actives have a fitted effect of over 30% in size)
Progesterone receptor (Homo sapiens), sequence (P06401 whole entry, looked up): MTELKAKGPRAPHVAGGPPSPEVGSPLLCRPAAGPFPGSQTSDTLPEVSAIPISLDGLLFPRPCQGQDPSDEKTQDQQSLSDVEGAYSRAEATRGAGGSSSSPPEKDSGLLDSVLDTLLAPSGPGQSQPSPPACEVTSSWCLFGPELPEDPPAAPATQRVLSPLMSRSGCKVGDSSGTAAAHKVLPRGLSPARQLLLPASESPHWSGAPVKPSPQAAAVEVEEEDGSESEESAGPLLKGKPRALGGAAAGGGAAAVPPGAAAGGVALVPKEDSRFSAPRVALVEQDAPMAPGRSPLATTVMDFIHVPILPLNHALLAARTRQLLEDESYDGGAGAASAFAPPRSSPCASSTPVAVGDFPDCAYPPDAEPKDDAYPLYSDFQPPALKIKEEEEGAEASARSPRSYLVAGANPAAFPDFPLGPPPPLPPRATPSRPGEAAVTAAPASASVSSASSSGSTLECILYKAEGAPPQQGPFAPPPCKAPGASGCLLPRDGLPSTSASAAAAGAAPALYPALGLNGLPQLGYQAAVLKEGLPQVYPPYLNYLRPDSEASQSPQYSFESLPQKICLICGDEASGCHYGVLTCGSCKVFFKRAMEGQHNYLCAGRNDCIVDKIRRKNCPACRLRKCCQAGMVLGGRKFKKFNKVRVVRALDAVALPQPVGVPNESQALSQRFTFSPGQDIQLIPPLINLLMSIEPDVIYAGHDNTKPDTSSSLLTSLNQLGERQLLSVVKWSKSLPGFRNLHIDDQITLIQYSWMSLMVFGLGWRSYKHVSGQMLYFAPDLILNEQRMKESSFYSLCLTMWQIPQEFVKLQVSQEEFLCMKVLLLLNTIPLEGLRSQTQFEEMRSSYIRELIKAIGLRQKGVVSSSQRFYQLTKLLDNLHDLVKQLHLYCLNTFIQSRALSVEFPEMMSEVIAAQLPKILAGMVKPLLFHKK
How it was run: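 Beta-lactamase reporter read-out: after 16 hr compound treatment at 37C and a further 2 hr at room temperature with LiveBLAzer B/G FRET substrate, fluorescence was measured in PR-UAS-bla HEK 293T cells grown in 2% charcoal-stripped serum.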

[4] = molecular target: Progesterone receptor (Homo sapiens) (UniProt P06401); assay: qHTS assay to identify small molecule antagonists of the progesterone receptor (PR) signaling pathway (AID 1346795; active = well fitted inhibition curve with a large enough effect in the signal ratio in the repeat runs, not every such curve was filed as active; the % refers to the signal ratio)
How it was run: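 Read-out is fluorescence from the LiveBLAzer B/G FRET substrate, cleaved by a UAS-controlled beta-lactamase in PR-UAS-bla HEK293T cells after 16 hr exposure to compound plus 1 nM promegestone (final), followed by 2 hr at room temperature.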

[5] = qHTS assay to identify small molecule antagonists of the progesterone receptor (PR) signaling pathway - cell viability counter screen (AID 1346798);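 also: HEK293T PR-UAS-bla cells stimulated with the agonist R5020; series mostly up to about 92 µM; nearly all actives have a fitted effect of over 50% in size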
How it was run: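 HEK293T PR-UAS-bla, 2% charcoal-stripped FBS; 4 hr pre-plate; cpd + R5020, 16 h 37C; LiveBLAzer read first; then CellTiter-Glo 30 min RT, luminescence.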

[6] = qHTS assay to identify small molecule agonists of the progesterone receptor (PR) signaling pathway - cell viability counter screen (AID 1346799; calls by dose curve; also: nearly all actives have a fitted effect of over 45% in size)
How it was run: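 Luminescence from CellTiter-Glo, added after the beta-lactamase FRET read in the same wells, gave cytotoxicity in PR-UAS-bla HEK293T cells treated with compounds for 16 hr at 37C.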

[7] = qHTS assay to identify small molecule antagonists of the TGF-beta/Smad signaling pathway - cell viability counter screen (AID 1346824); also: nearly all actives have a fitted effect of over 50% in size
How it was run: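 Cytotoxicity counter-screen run in the same wells as the beta-lactamase Smad reporter read: CellTiter-Glo luminescence after 30 min at room temperature. HEK 293T SBE-bla cells had 5 hr compound exposure at 37 C with TGF-beta1 (0.25 ng/mL stock).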

[8] = qHTS assay to identify small molecule agonists of the TGF-beta/Smad signaling pathway - cell viability counter screen (AID 1346829); also: top concentration of the series differs between compounds; nearly all actives have a fitted effect of over 45% in size
How it was run: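 Here the cytotoxicity of library compounds is measured in SBE-bla HEK 293T cells treated for 5 hr, using CellTiter-Glo added to wells already read for the beta-lactamase reporter.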

[9] = qHTS assay to identify small molecule agonists of the TGF-beta/Smad signaling pathway (AID 1346859; active = well fitted activation curve with a large enough effect in the signal ratio in the repeat runs, not every such curve was filed as active; the % refers to the signal ratio; also: series mostly up to about 77 µM)
How it was run: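 SBE-bla HEK 293T, 4,000 cells/well, plated o/n; cpd in DMSO, 5 hr, 37 C/5% CO2; B/G FRET substrate 2 hr RT; ex 405, em 460/530 nm.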

[10] = Human pregnane X receptor (PXR) small molecule agonists, qHTS cell viability counter screen (AID 1346977); also: nearly all actives have a fitted effect of over 50% in size
How it was run: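 PXR-Luc HepG2, 2,000 cells/well, 5% charcoal-stripped FBS; 5hr settle; cpd 24hr, 37C/5% CO2; CellTiter-Fluor at 23hr, read 1hr later (fluorescence).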

[11] = Caspase-3/7 induction in HepG2 cells by small molecules, qHTS assay (AID 1346978); also: nearly all actives have a fitted effect of over 15% in size
How it was run: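 Caspase-3/7 induction was measured by Caspase-Glo 3/7 luminescence (30 min, room temperature) after a 17 hr compound exposure of wild-type HepG2 cells seeded at 2,000 per well and pre-incubated 5 hr.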

[12] = Caspase-3/7 induction in CHO-K1 cells by small molecules, qHTS cell viability counter screen (AID 1346979); also: nearly all actives have a fitted effect of over 35% in size
How it was run: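 Cells (CHO-K1, wild type) are plated at 1,500 per well and incubated 5hr. Test compounds in DMSO are then pinned in, followed by 16hr at 37C and 5% CO2. Viability is read by CellTiter-Fluor fluorescence after 1hr.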

[13] = Caspase-3/7 induction in HepG2 cells by small molecules, qHTS cell viability counter screen (AID 1346981); also: series mostly up to about 92 µM; nearly all actives have a fitted effect of over 30% in size
How it was run: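 Multiplexed with the caspase-3/7 assay: HepG2 cells, 16 hr compound treatment, CellTiter-Fluor viability detection by fluorescence.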

[14] = molecular target: Nuclear receptor subfamily 1 group I member 2 (Homo sapiens) (UniProt O75469); assay: Human pregnane X receptor (PXR) small molecule agonists, qHTS assay (AID 1346982); also: nearly all actives have a fitted effect of over 35% in size
Nuclear receptor subfamily 1 group I member 2 (Homo sapiens), sequence (O75469 whole entry, looked up): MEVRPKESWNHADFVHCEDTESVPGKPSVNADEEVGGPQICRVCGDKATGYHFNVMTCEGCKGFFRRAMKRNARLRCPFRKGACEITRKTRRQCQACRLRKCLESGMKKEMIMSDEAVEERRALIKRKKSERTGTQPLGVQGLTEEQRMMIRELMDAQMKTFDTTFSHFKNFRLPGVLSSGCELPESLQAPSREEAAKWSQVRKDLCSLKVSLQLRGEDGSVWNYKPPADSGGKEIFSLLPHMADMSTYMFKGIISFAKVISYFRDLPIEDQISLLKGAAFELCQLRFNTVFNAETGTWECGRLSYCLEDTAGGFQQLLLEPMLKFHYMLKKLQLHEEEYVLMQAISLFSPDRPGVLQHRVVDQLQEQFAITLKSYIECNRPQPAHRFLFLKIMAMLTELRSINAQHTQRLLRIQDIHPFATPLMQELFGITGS
How it was run: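 We seeded PXR-Luc HepG2 cells in assay medium containing 5% charcoal-stripped FBS, added compounds 5 hr later, incubated 24 hr, and read luminescence with ONE-Glo reagent.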

[15] = molecular target: Cytochrome P450 2D6 (Homo sapiens) (UniProt P10635); assay: Cytochrome P450 Family 2 Subfamily D Member 6 (CYP2D6) small molecule antagonists: luciferase reporter qHTS assay (AID 1671196); also: nearly all actives have a fitted effect of over 50% in size; also: potency is read from the fitted curve at half-maximal effect
Cytochrome P450 2D6 (Homo sapiens), sequence (P10635 whole entry, looked up): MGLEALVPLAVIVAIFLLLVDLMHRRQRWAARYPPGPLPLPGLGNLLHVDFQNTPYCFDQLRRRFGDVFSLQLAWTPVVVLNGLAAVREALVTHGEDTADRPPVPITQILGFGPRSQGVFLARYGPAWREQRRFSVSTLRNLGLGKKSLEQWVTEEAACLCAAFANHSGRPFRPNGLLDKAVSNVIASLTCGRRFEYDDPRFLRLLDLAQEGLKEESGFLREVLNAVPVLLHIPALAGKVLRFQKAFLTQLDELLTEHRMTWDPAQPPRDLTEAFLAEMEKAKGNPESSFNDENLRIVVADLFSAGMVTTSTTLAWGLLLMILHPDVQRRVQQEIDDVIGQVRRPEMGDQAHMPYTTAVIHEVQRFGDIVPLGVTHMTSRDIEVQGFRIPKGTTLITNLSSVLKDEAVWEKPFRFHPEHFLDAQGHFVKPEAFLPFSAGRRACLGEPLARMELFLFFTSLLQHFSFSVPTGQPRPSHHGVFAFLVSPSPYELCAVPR
How it was run: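 Luminescence (RLU), read 20 min after detection reagent, indicated CYP2D6 conversion of proluciferin to luciferin during a 1 h NADPH-dependent reaction at room temperature.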

[16] = molecular target: Thyrotropin-releasing hormone receptor (Homo sapiens) (UniProt P34981); assay: qHTS assay to identify small molecule antagonists of the thyrotropin-releasing hormone receptor (TRHR) signaling pathway (AID 1346877; active = well fitted inhibition curve with a large enough effect in the repeat runs, not every such curve was filed as active; also: series mostly up to about 51 µM)
Thyrotropin-releasing hormone receptor (Homo sapiens), sequence (P34981 whole entry, looked up): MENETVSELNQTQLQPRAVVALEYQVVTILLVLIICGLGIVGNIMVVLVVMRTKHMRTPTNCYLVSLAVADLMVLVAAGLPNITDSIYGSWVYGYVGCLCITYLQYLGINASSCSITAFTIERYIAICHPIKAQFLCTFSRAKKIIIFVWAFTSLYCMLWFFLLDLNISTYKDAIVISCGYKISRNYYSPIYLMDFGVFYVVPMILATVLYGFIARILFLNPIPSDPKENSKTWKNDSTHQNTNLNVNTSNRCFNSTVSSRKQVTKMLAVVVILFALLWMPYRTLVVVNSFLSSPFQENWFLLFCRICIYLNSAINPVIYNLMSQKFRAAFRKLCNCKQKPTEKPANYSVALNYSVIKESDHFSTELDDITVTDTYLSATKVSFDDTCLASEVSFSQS
How it was run: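 Screening used HEK293 cells engineered with TRHR, with a brief 5 min room-temperature compound exposure preceding addition of TRH to 1 nM. The read-out was kinetic calcium-dye fluorescence, concentration-response from 15 doses in triplicate.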

[17] = molecular target: Thyrotropin-releasing hormone receptor (Homo sapiens) (UniProt P34981); assay: qHTS assay to identify small molecule agonists of the thyrotropin-releasing hormone receptor (TRHR) signaling pathway (AID 1346891; calls by dose curve; also: series mostly up to about 58 µM)
How it was run: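 Intracellular calcium rise, read as fluorescence every second for 3 min, served as the agonist signal in dye-loaded HEK293 cells expressing TRHR; each compound ran at 15 concentrations in triplicate.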

[18] = Caspase-3/7 induction in CHO-K1 cells by small molecules, qHTS assay (AID 1346980); also: nearly all actives have a fitted effect of over 15% in size
How it was run: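 Luminescent Caspase-Glo 3/7 read (30min, room temperature) quantified apoptosis induction. Cells were wild-type CHO-K1, treated with compound for 17hr at 37 C and 5% CO2.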

[19] = molecular target: Nuclear receptor subfamily 1 group I member 2 (Rattus norvegicus) (UniProt Q9R1A7); assay: Rat pregnane X receptor (rPXR) activation by small molecules, qHTS assay (AID 1346983); conditions: rPXR luciferase reporter cells, One-Glo luminescence, 24 h; max activation: stronger effect = higher value; also: nearly all actives have a fitted effect of over 20% in size
Nuclear receptor subfamily 1 group I member 2 (Rattus norvegicus), sequence (Q9R1A7 whole entry, looked up): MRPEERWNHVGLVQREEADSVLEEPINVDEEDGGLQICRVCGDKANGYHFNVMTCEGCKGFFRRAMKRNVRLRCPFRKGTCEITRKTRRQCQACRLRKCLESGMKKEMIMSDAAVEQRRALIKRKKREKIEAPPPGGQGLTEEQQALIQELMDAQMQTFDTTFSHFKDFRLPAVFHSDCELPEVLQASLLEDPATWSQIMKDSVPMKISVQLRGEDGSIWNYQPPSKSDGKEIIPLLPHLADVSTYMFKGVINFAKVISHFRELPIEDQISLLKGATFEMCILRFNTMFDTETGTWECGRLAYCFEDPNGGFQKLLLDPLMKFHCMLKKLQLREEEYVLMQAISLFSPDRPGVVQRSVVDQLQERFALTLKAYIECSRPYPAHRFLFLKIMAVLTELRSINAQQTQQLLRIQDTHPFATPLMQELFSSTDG
How it was run: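 Luminescent readout (One-Glo luciferase, 30 min room temperature) followed 24 hr compound treatment at 37 C of rPXR cells plated 2,000 per well and preincubated 5hr; qHTS format with compounds delivered in DMSO.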

[20] = molecular target: Nuclear receptor subfamily 1 group I member 2 (Homo sapiens) (UniProt O75469); assay: CYP3A4 induction through human pregnane X receptor (PXR) by small molecules, qHTS assay (AID 1346984); also: nearly all actives have a fitted effect of over 40% in size
How it was run: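 qHTS, concentration-response format: HepG2 DPX-2 line, PXR/CYP3A4-luc. Exposure 24 h, 37C. Substrate Luciferin-IPA 3uM final, 3 h. Detection One-Glo, 30 min RT.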

| Structure (SMILES) | Potency [1] | Potency [2] | Potency [3] | Potency [4] | Potency [5] | Potency [6] | outcome [7] | Potency [8] | Potency [9] | Potency [10] | Potency [11] | Potency [12] | Potency [13] | Potency [14] | Potency [15] | outcome [16] | outcome [17] | outcome [18] | max activation [19] | Potency [20] |
| --- | --- | --- | --- | --- | --- | --- | --- | --- | --- | --- | --- | --- | --- | --- | --- | --- | --- | --- | --- | --- |
| COC1CCC=CO1 (stereo not given) | inactive | inactive | inactive | inactive | inactive | inactive | inactive | inactive | inactive | inactive | inactive | inactive | inactive | inactive | inactive | – | – | – | – | – |
| O=C(O)c1cccc(Oc2ccccc2)c1 | inactive | inactive | inactive | inactive | inactive | inactive | inactive | – | – | inactive | inactive | – | inactive | inactive | inactive | inactive | inactive | inactive | – | – |
| CCC(CO)(CO)[N+](=O)[O-] | inactive | inactive | inactive | inactive | inactive | inactive | inactive | inactive | inactive | inactive | inactive | inactive | inactive | inactive | inactive | – | – | inactive | – | – |
| CC(C)C1CCC(C(=O)N[C@H](Cc2ccccc2)C(=O)O)CC1 (stereo not given in full) | inactive | inactive | inactive | inactive | inactive | inactive | inactive | inactive | inactive | inactive | inactive | inactive | inactive | inactive | inactive | – | – | inactive | -2.46% | – |
| CCC(C)(C)C(=O)O | inactive | inactive | inactive | inactive | inactive | inactive | inactive | – | inactive | inactive | inactive | inactive | inactive | inactive | inactive | inactive | inactive | – | – | – |
| CC12CC3CC(C)(C1)CC(N)(C3)C2 | inactive | inactive | inactive | inactive | inactive | inactive | inactive | – | inactive | – | inactive | inactive | inactive | inactive | – | – | – | inactive | – | – |
| C[C@H](CS)C(=O)N1CCC[C@H]1C(=O)O | inactive | inactive | inactive | inactive | inactive | inactive | – | inactive | inactive | inactive | inactive | inactive | inactive | – | – | inactive | inactive | inactive | 0.201% | – |
| C=Cc1ccc(OC(C)=O)cc1 | inactive | inactive | inactive | inactive | inactive | inactive | inactive | inactive | inactive | inactive | inactive | inactive | inactive | – | inactive | – | – | – | – | – |
| CCC(=O)OCc1ccc(OC)cc1 | inactive | inactive | inactive | inactive | inactive | inactive | – | inactive | inactive | inactive | inactive | – | – | inactive | inactive | inactive | inactive | inactive | – | – |
| CCN(CC)CC(=O)Nc1c(C)cccc1C(=O)OC | inactive | inactive | inactive | inactive | inactive | inactive | inactive | inactive | inactive | inactive | inactive | inactive | inactive | inactive | 38.9 µM (active) | – | – | inactive | – | – |
| CN=C(N)NC(=O)Nc1c(C)cccc1C | inactive | inactive | inactive | inactive | inactive | inactive | inactive | – | inactive | inactive | inactive | – | inactive | inactive | inactive | – | – | – | – | – |
| O=C1OC[C@H](Cc2cccc(O)c2)[C@H]1Cc1cccc(O)c1 | inactive | inactive | inactive | inactive | inactive | – | inactive | inactive | inactive | inactive | inactive | inactive | inactive | inactive | – | inactive | inactive | inactive | – | – |
| CC[C@H]1OC(=O)[C@H](C)[C@@H](O[C@H]2C[C@@](C)(OC)[C@@H](O)[C@H](C)O2)[C@H](C)[C@@H](O[C@@H]2O[C@H](C)C[C@H](N(C)C)[C@H]2O)[C@](C)(O)C[C@@H](C)C(=O)[C@H](C)[C@@H](O)[C@]1(C)O | inactive | inactive | inactive | inactive | inactive | inactive | inactive | inactive | inactive | inactive | inactive | inactive | inactive | inactive | inactive | – | – | inactive | -0.703% and -0.253% | inactive |
| CCOc1ncc(F)c(=O)[nH]1 | inactive | inactive | inactive | inactive | inactive | – | inactive | inactive | inactive | inactive | inactive | inactive | inactive | inactive | inactive | inactive | inactive | inactive | – | – |
| CCCCC[C@H](O)/C=C/[C@H]1[C@H](O)CC(=O)[C@@H]1C/C=C\CCCC(=O)O | inactive | inactive | inactive | inactive | inactive | inactive | inactive | inactive | – | inactive | inactive | inactive | inactive | inactive | inactive | inactive | inactive | – | -0.864% | inactive |
